Z-score data for 40 molecules are collected here from PubChem BioAssay.

Each structure is given as a SMILES string. Active and inactive are the calls of the source.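 The calls were made as follows: active = mean z-score across replicates of 1.96 or higher in either the MELAS or the Rieske mutant cell line; inactive = the rest.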

This experiment in a line: survival rescue of mitochondrial mutant cells in low glucose, primary screen, MELAS cybrids, Rieske KO mouse fibroblasts, CellTiter-Glo (AID 1508586).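 Also: test concentration not given here; z relative to plate mean and SD of compound and empty wells.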 Particulars: MELAS cybrid survival, CellTiter-Glo 48 h, stronger effect = higher value.
Consider `CN1CCCC1CCNC(=O)c1cc(-c2ccccc2)cc(S(=O)(=O)N2CCSCC2)c1` (stereo not given), for which the z-score was -0.508 (inactive). Take `CCOC(=O)N1CCC(NC2CCc3c(c(C(=O)N(C)C)nn3Cc3ccccc3)C2)CC1` (stereo not given): the z-score is -0.0814 (inactive). With `COC(=O)CN1C(=O)N(CCc2ccccc2)C2(CCN(Cc3ccc4c(c3)OCCO4)CC2)C1=O`, the z-score was -0.212 (inactive). Consider `C[C@@H](NC(=O)N[C@H]1C[C@H]2C(=O)N[C@H](Cc3ccc(O)cc3)C(=O)N2C1)c1ccccc1`, for which the z-score was -0.3 (inactive). The same measure for `COC(=O)c1c(NC(=O)C2CCC2)c2cc(NC3CCSCC3)cnc2n1CCc1ccccn1`: -0.0865 (inactive). The same measure for `CCOC(=O)c1nn(CCc2ccccc2)c2c1CN(C(=O)CCc1nc3ccccc3s1)CC2`: -0.261 (inactive); for `CN1CC(=O)N2CCN(C(=O)NCc3ccccc3)C[C@@H]2C1=O`: -0.0344 (inactive). As to `Cc1ccn2cc(C(=O)N3CCc4c(cc(-c5ccc(OC(F)(F)F)cc5)c(=O)n4C)C3)nc2c1`, the z-score is -0.191 (inactive).

Turning to `CC1=C(CCN2CCC3(CC2)C(=O)N(C(C)C)C(=O)N3C)C(C)(C)CCC1`, the z-score was -0.0598 (inactive).

`CCn1nc(C(=O)N2CCCC2)c2c1CCC(NCCC1=CCCCC1)C2` (stereo not given): the z-score is 1.1 (inactive). To `COCCN1C(=O)N(C(C)C)C(=O)C12CCN(Cc1c(F)cccc1Cl)CC2` belongs -0.424 (inactive).

On to `COc1ccc(C(=O)N2CCN3C(=O)[C@H](COCc4ccccc4)NC(=O)[C@H]3C2)cc1`, for which the z-score was 1.06 (inactive). As for `O=C1N[C@@H](Cc2ccccc2)C(=O)N2CCN(C(=O)c3cccs3)C[C@H]12`, the z-score is -0.168 (inactive). To `COC(=O)c1c(NC(=O)c2cccnc2)c2cc(NCc3ccc4c(c3)CCO4)cnc2n1CC(C)C` belongs -0.55. To `CC(C)/C=C/CNc1cc(C(=O)NCc2cn3ccccc3n2)cc(S(=O)(=O)NC(C)C)c1` belongs 1.64 (inactive); to `CC(C)Cn1nc(C(=O)N2CCOCC2)c2c1CCC(NCc1ccc(F)cc1)C2` (stereo not given), 0.123 (inactive).

On to `Cc1csc(-c2cc(C(=O)N(C)C3CCN(C)CC3)cc(S(=O)(=O)N3CCOCC3)c2)c1`, for which the z-score was -0.654 (inactive). To `COc1cc(CN2CCc3c(cc(-c4cccc(F)c4)c(=O)n3CCn3ccc(C)n3)C2)ccc1O` belongs 0.37 (inactive); to `CCCCNC(=O)[C@@H]1C[C@H](CN2CCOCC2)CN(CCc2ccccc2)C1`, 1.78 (inactive); to `CC(C)=CCNc1cc(C(=O)NCc2cn3ccccc3n2)cc(S(=O)(=O)NC(C)C)c1`, -0.403 (inactive).

On to `O=C(Nc1ccccc1Cl)N[C@H]1C[C@H]2C(=O)N[C@H](Cc3ccc(O)cc3)C(=O)N2C1`, for which the z-score was -0.242 (inactive). To `COC(=O)c1c(NC(=O)C2CCOC2)c2cc(NC(C)CO)cnc2n1CCCc1ccccc1` (stereo not given) belongs -1.11 (inactive).

Regarding `COC(=O)c1c(NC(C)=O)c2cc(NC3CCOCC3)cnc2n1CCc1ccc(OC)cc1`, the z-score is -0.209 (inactive).

Turning to `Cc1ccc(C(=O)N[C@H]2C[C@H]3C(=O)N[C@@H](Cc4ccc(O)cc4)C(=O)N3C2)cc1F`, the z-score is -0.462 (inactive). In the case of `CC(C)N1CC(OCc2ccc(F)cc2)CN(C(=O)c2ccc(C#CC(C)(C)O)o2)CC1=O` (stereo not given), the z-score is -0.3 (inactive). Regarding `O=C1N[C@@H](Cc2c[nH]c3ccccc23)C(=O)N2C[C@@H](NCc3ccccc3Cl)C[C@@H]12`, the z-score is -0.311 (inactive). With `O=C(NCCn1ccnc1)c1cc(NCC2CC=CCC2)cc(S(=O)(=O)N2CCCC2)c1` (stereo not given), the z-score was -0.174 (inactive). For the molecule `CCc1nc(Cn2c3c(cc(-c4ccccc4C)c2=O)CN(Cc2ccc(O)c(Cl)c2)CC3)no1`, the z-score was -0.286 (inactive).

For the molecule `CCCCNC(=O)[C@@H]1C[C@H](CN2CCOCC2)CN(Cc2ccc(O)cc2)C1`, the z-score is 1.06 (inactive). To `O=C1N[C@H](CO)C(=O)N2CCN(C(=O)c3ccc(F)cc3)C[C@H]12` belongs 1.91 (inactive); to `CN(Cc1nc(-c2ccccc2)cs1)C1CCc2c(c(C(=O)N3CCSCC3)nn2C)C1` (stereo not given), 0.0592 (inactive). For `COc1cc(/C=C/CN2CC(=O)N(C(C)C)CC(OCc3noc(C)n3)C2)ccc1O` (stereo not given), the z-score was -0.167 (inactive). Take `CCC(C)C(=O)Nc1c(C(=O)OC)n(CC2CCCO2)c2ncc(NC3CCSC3)cc12` (stereo not given): the z-score was -0.0694 (inactive). For `CN1C(=O)N(Cc2ccccc2)C2(CCN(Cc3nc4ccccc4n3C)CC2)C1=O`, the z-score was 0.0463 (inactive). In the case of `Cc1ccc(-c2cc(C(=O)N3CCC[C@H]3CO)cc(S(=O)(=O)N3CCOCC3)c2)s1`, the z-score was -0.348 (inactive). To `Cc1ccc(-c2cc(C(=O)N(C)CCc3cnn(C)c3)cc(S(=O)(=O)N3CCOCC3)c2)s1` belongs -0.0954 (inactive); to `COC(=O)c1c(NC(=O)c2ccoc2)c2cc(NC3CCSCC3)cnc2n1CC(C)C`, -0.463 (inactive). On to `CC(C)CN1CC(OCc2cccc(F)c2)CN(C(=O)Cn2cnc3ccccc3c2=O)CC1=O` (stereo not given), for which the z-score is -0.0292 (inactive). Consider `O=C(c1nn(Cc2ccncc2)c2c1CN(Cc1ccsc1)CC2)N1CCCC1`, for which the z-score is -0.1 (inactive).

With `CN(Cc1cscn1)C(=O)c1nn(CC2CC2)c2c1CN(C(=O)Cn1cnc3ccccc31)CC2`, the z-score was 0.533 (inactive).
